The values below come from paper PMC7819943, “Rice protein-binding microarrays: a tool to detect cis-acting elements near promoter regions in rice”.

Over roughly 68,000 sequences, “fluorescence intensity (a.u.)” has its median near 9,100; the highest 2% begin near 16,000. What follows is part of a selection rich in the highest values, with near analogues and random picks from the rest.

For the assay, the target named is OsWRKY34 (Oryza sativa, UniProt Q0JBA9 1-250). In words: protein-binding microarray (RPBM); PBS, 2% BSA, 51.3 ng/ul salmon testes DNA, 50 uM zinc acetate, 200 nM TF, 25 C, 1 h; high values mean tight binding. As to conditions: protein: recombinant; tags: N-terminal polyhistidine and DsRed monomer fusion (pET32a); label: CyDye5-dUTP incorporated in the synthesized complementary strand; 3' TTTTT single-stranded linker to array surface; dsDNA, one strand shown. Summed up: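 Binding signal here means per-feature fluorescence intensity in arbitrary units. The values were read on an Axon 4000B scanner after a custom Agilent array, double-stranded by primer extension with Cy5-dUTP, was incubated with 200 nM protein at 25 °C for 1 h in PBS with 2% BSA, salmon testes DNA and 50 µM zinc acetate, then washed. The proteins were transcription factors with an N-terminal polyhistidine tag and DsRed, expressed in E. coli BL21-CodonPlus and purified on Ni–NTA.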
Chain of OsWRKY34 (Q0JBA9 entry or part of it): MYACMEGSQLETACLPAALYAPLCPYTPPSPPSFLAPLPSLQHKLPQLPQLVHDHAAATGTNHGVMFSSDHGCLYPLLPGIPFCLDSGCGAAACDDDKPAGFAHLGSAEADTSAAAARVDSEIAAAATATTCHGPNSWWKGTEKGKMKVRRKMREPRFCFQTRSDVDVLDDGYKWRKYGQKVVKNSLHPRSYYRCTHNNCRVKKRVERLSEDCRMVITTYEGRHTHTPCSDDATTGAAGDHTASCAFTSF
As for “GTGATCCGGTGCCCTCTGACCCGCAACTTCCTTTTGGCACCGGAGTCACCTAGTGCAG”, the binding signal is 8460 fluorescence intensity (a.u.).

As to “GGCGAAGTGGTGGGTGCGTTGGGGCGAGGCGGAGCGGTGGCGGAGTCACCTAGTGCAG”, the binding signal is 8050 fluorescence intensity (a.u.).

Take “GAGAAGAGGAGAGAGAGTGAGAGTGGGCGACAATTTTATCCGGAGTCACCTAGTGCAG”: the binding signal is 64200 fluorescence intensity (a.u.).

For “AAATGTATTTATTTTTTTTCTACTCCCTCCGCCCCTTAATCGGAGTCACCTAGTGCAG”, the binding signal is 8590 fluorescence intensity (a.u.).

On to “CCCCTGTTTCTCGGTTCTTTCGCTCGCCTTCTAGGCCCAACGGAGTCACCTAGTGCAG”, for which the binding signal is 11400 fluorescence intensity (a.u.).

In the case of “CACCGCCATCTTCCTCTTCTTCTTCGTCGTCGTGGTTGGCCGGAGTCACCTAGTGCAG”, the binding signal is 11100 fluorescence intensity (a.u.).

As for “TGGCTTGGTCCGCTAGTTCCTAACATCATGACAGTATTTTCGGAGTCACCTAGTGCAG”, the binding signal is 8280 fluorescence intensity (a.u.).

As for “CCTACTTGTTGGCTTCTATCTCCTGTTAATTAATTTCTCACGGAGTCACCTAGTGCAG”, the binding signal is 8450 fluorescence intensity (a.u.).

Take “GCCGCCATCGTTCCTGTTCGCCGCCCGTTGTCCTTCCAATCGGAGTCACCTAGTGCAG”: the binding signal is 13000 fluorescence intensity (a.u.).

In the case of “TGAGTCCTTACCTCTCTCTCTCCAATGTTCGTCTGCGGCACGGAGTCACCTAGTGCAG”, the binding signal was 8390 fluorescence intensity (a.u.).

Regarding “GACGGGTGTTTCTAGGGTTAAGGTTAGGTTTTTTTTTTGACGGAGTCACCTAGTGCAG”, the binding signal is 9680 fluorescence intensity (a.u.).

As to “ATATATGTTCTCTTAGTGTCTTTATTTTTAATATTTTTAACGGAGTCACCTAGTGCAG”, the binding signal was 8530 fluorescence intensity (a.u.).

On to “TGCTGCTGGTTACTTGTATTAATACATTATAGAAAATGAGCGGAGTCACCTAGTGCAG”, for which the binding signal was 8070 fluorescence intensity (a.u.).

Consider “GCGGCGTTGCGGATGGGGACGGGGACGGGGACGGCGGCGACGGAGTCACCTAGTGCAG”, for which the binding signal was 10400 fluorescence intensity (a.u.).

In the case of “ACCGGCCCAGAACAGTTGGGCAGCCCACGAAGTCACCAACCGGAGTCACCTAGTGCAG”, the binding signal is 8540 fluorescence intensity (a.u.).

As for “TGGTTGGTTTGTTGGGTTCTTTTCCTTTTTTTTGTTTCTTCGGAGTCACCTAGTGCAG”, the binding signal is 26700 fluorescence intensity (a.u.).

On to “GATATACACACTTAGCTCTCCTACTGTGAGAATTCTCTTCCGGAGTCACCTAGTGCAG”, for which the binding signal is 9480 fluorescence intensity (a.u.).

Consider “CACACATAAACTTTTAACTTTTTTATCACATCGTTTTAATCGGAGTCACCTAGTGCAG”, for which the binding signal was 8490 fluorescence intensity (a.u.).

On to “CTCTTGCTGTTTCCTTTGCTCTGTTTCCTCTGCCTGCGCCCGGAGTCACCTAGTGCAG”, for which the binding signal was 8760 fluorescence intensity (a.u.).

Regarding “GCTCTTTGGCCTGCTTCAGCCTTCAGCTTCTCCATGGTTTCGGAGTCACCTAGTGCAG”, the binding signal was 10700 fluorescence intensity (a.u.).

On to “CTTTAATAGTATAGCCAACTACTACCTCGGAATCACCTATCGGAGTCACCTAGTGCAG”, for which the binding signal is 20300 fluorescence intensity (a.u.).

For the sequence “TTCCCCATGTTTTTTTGCCCACTAACTCACTAGCCACCACCGGAGTCACCTAGTGCAG”, the binding signal was 10700 fluorescence intensity (a.u.).

On to “GGAGAGATGCCATGCCGCGCTATGTTGTTCAACTTCAAACCGGAGTCACCTAGTGCAG”, for which the binding signal was 8400 fluorescence intensity (a.u.).

As for “CATATTATAAGTCGTTTTGACTTTTTTTTCTTAGTCAATCCGGAGTCACCTAGTGCAG”, the binding signal was 12100 fluorescence intensity (a.u.).

“TATTTAACACCGTTGACTTTTTAGCACATGTTTGACCGTTCGGAGTCACCTAGTGCAG”: the binding signal was 38200 fluorescence intensity (a.u.).

For the sequence “GTCACCGTCTCGTCTCCGTCTCCGCCGCTCGTCGTCGACCCGGAGTCACCTAGTGCAG”, the binding signal was 12600 fluorescence intensity (a.u.).

As for “GTCGATGTGTCTTTTGTGTGTAGTTCTTGTAATTGTTGTGCGGAGTCACCTAGTGCAG”, the binding signal is 8220 fluorescence intensity (a.u.).

As for “GGGTTGATTTTGCTTCCTGCATCCCAGCGACATCGCCCAACGGAGTCACCTAGTGCAG”, the binding signal was 11500 fluorescence intensity (a.u.).

As to “CCTGTGCGTGGTCGGGTTAATTTGTCAGTCTGTCACTTACCGGAGTCACCTAGTGCAG”, the binding signal is 10200 fluorescence intensity (a.u.).

In the case of “GTGCTCATCCGCCTCCTCGGGTCGTCTCCATCGACCTCCTCGGAGTCACCTAGTGCAG”, the binding signal was 9120 fluorescence intensity (a.u.).

In the case of “CTCCATTTAACAGATGACGTCGTTGACTTTTTCTTACATGCGGAGTCACCTAGTGCAG”, the binding signal was 26900 fluorescence intensity (a.u.).

Regarding “TTTTTTAATAGATGACGCCGTTGACCTTTTCTCACATGTTCGGAGTCACCTAGTGCAG”, the binding signal is 15100 fluorescence intensity (a.u.).

As to “TTTTTAATAGATGACGCTGTTGACTTTTTCCCACATGTTTCGGAGTCACCTAGTGCAG”, the binding signal was 24200 fluorescence intensity (a.u.).

“TGTTGACTTTTTAGTACATATTTAACCATTTGTCTTATTACGGAGTCACCTAGTGCAG”: the binding signal is 14900 fluorescence intensity (a.u.).

As to “ATAGATGACGCTGTTGATTTTTTTCTCACATGTTTGACCACGGAGTCACCTAGTGCAG”, the binding signal was 10400 fluorescence intensity (a.u.).

In the case of “TTTGTTTTTTAATAGATGACGCTGTTGACTTTTTCTCACGCGGAGTCACCTAGTGCAG”, the binding signal was 14200 fluorescence intensity (a.u.).

On to “TTTTTAATAGATGACGCCGTTGACTTTTTCTCACATGTTTCGGAGTCACCTAGTGCAG”, for which the binding signal was 34300 fluorescence intensity (a.u.).

With “GTTTACTCCAAGATTCACATTTGACTTTCTTATGCCATAGCGGAGTCACCTAGTGCAG”, the binding signal was 9170 fluorescence intensity (a.u.).

Regarding “TAATAGATGACGCCGTTGACTTTTTCTCACATGTTTGACCCGGAGTCACCTAGTGCAG”, the binding signal was 33000 fluorescence intensity (a.u.).

Take “ATAGATGACGCCGTTAACTTTTTCTCACATGTTTAACCATCGGAGTCACCTAGTGCAG”: the binding signal was 10200 fluorescence intensity (a.u.).

In the case of “TTAATAGATGACGCCGTTGATTTTTTCTCACATGTTTGACCGGAGTCACCTAGTGCAG”, the binding signal is 11600 fluorescence intensity (a.u.).

Turning to “CTAGTTTTGGTCTTGTGATAGGTTATTTGCTTACGATTATCGGAGTCACCTAGTGCAG”, the binding signal is 9430 fluorescence intensity (a.u.).
